# Data as given in PubChem BioAssay AID493169 (National Center for Advancing Translational Sciences (NCATS), 2011).
# Results filed as inconclusive are left out. Unmarked numbers belong to inactive results. Activity calls are given as the source filed them. The call rests on the fitted dose curve; in most records, active means well fitted inhibition curve with a large enough effect; inconclusive means small, poorly fitted or top-dose-only effect; inactive means flat fitted curve, though single readings scatter.
# Assay: CHOP2 Reporter Counterscreen Assay for Inhibitors of Ubiquitin-specific Protease USP2a;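 further: activated enterokinase alone at 50 pM in a cell-free format rather than USP2a or CHOP2; nearly all actives have a fitted effect of over 55% in size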
# Details: purified enterokinase, fluorogenic substrate, 485/531 nm; series mostly up to 38.3 µM; activity change, negative = inhibition: at the top concentration
# Procedure, shortened: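 Cell-free counterscreen with pre-activated enterokinase alone (50 pM final) in 20mM Tris-HCl pH 8.0, 2mM CaCl2, 2mM beta-mercaptoethanol, 0.05% CHAPS; compound preincubation 30 min RT, reporter substrate 25nM final, fluorescence read after 10 min (Ex 485/Em 531).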
# On the % scale 0 is the no-effect control and ±100 the full control effect; potency means the concentration at half of the fitted maximal effect.
Compound,"activity change, negative = inhibition [%]",Potency
NC(=O)CC(NC(=O)Cc1ccc(Br)cc1)c1ccc(N2CCC(Cc3ccccc3)CC2)c([N+](=O)[O-])c1 (stereo not given),2.37,–
COCCn1c(SCC(=O)Nc2cc(C)on2)nnc1-c1ccccc1,-0.447,–
O=C(Nc1cccc(S(=O)(=O)N2CCCC2)c1)c1cncc(Br)c1,-5.75,–
COc1ccc(C(=O)N/C(=C\c2cccs2)C(=O)N2CCN(C)CC2)cc1OC,0.95,–
CC(=O)c1ccc2c(c1)C1C=CCC1C(C(=O)O)N2 (stereo not given),–,11.2 µM (active)
COc1ccc(CCN2C(=O)/C(=C\c3ccco3)SC2=S)cc1OC,-0.0556,–
COc1cccc(NC(=O)Cc2ccccc2)c1,8.41,–
CCCCCCCCCCOC(=O)Cn1c(COc2ccc(OC)cc2)[n+](C)c2ccccc21,–,10 µM (active)
C=CCn1c(Br)nc2c1c(=O)n(C)c(=O)n2C,11.7,–
NS(=O)(=O)c1ccc(NC(=O)CN2CCCCC2)cc1,0.546,–
